Screening results as filed in PubChem BioAssay.
Most compounds without a hit are left out; they make up all but 3.1% or so of the library.
ALOX12 inhib: inhibitors of human 12-lipoxygenase (ALOX12); P18054; purified 12-hLO, xylenol orange hydroperoxide absorbance; Potency, µM (titrated, usually from 57.1 µM), for the others: at the top dose activity change, negative = inhibition, most hits filed as inhibitors; 150,000 tested, 0.12% active; note: potency is the fitted concentration of half-maximal effect; nearly all actives have a fitted effect of over 55% in size
Target sequence (P18054 whole entry, looked up): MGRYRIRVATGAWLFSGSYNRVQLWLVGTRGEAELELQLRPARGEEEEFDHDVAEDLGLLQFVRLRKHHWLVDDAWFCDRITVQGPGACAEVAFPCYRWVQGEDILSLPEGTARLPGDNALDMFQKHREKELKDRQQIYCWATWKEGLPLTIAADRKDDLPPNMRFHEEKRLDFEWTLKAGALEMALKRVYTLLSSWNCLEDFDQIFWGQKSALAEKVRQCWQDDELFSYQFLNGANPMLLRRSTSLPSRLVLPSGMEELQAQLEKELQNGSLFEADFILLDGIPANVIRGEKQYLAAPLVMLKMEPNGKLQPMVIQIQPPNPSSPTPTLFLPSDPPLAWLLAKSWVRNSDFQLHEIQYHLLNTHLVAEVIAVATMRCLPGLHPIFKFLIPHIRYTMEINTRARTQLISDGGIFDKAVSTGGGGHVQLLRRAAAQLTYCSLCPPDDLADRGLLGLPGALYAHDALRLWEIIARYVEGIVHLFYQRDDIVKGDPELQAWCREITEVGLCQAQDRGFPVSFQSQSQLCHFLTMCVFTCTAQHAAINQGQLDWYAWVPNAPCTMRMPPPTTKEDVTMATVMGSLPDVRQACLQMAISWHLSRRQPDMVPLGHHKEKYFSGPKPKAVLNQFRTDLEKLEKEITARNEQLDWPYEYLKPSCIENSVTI
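150 nM 12hLO, 25 mM Hepes pH 7.0 + 0.01% Triton X-100; cpd preinc 15 min RT; 40 uM arachidonic acid, 30 min RT; Fe-XO 30 min; A573/A405 ratio as read-out.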
PNC assembly inh: perinucleolar compartment assembly inhibition. PC3M PTB-GFP, PNC prevalence imaging, 16 h; hits give low values. activity change (PNC), negative = inhibition, % at 10 µM. 140,000 tested, 3.1% active;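 active = readout at or below -70, meaning at least 70% loss of cells showing the perinucleolar compartment, a nuclear body marking cancer cells; inconclusive = readout between -30 and a set limit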;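 note: plate controls were DMSO wells for no effect and camptothecin positive control wells for full effect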
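Compounds are pinned in duplicate onto adhered PC3M cells stably expressing GFP-tagged PTB and incubated 16 h at 37 C. Cells are then fixed, nuclei stained with Hoechst, and PNC-positive cells counted.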
15-hLO-2 inh: 15-hLO-2 (ALOX15B) enzyme inhibition. O15296. purified 15hLO-2, xylenol orange hydroperoxide absorbance. Potency, µM (series often up to 57.1 µM), for inactives: top-dose activity change, negative = inhibition, actives largely listed as inhibitors. 110,000 tested, 0.56% active; note: potency is the fitted concentration of half-maximal effect; nearly all actives have a fitted effect of over 60% in size
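Read-out: hydroperoxide product oxidises ferrous iron, measured as xylenol orange complex via the 573-to-405 nm absorbance ratio after 30 min. Reaction: 50 nM enzyme, 15 min compound preincubation, 45 uM arachidonic acid, 90 min RT, Hepes pH 7.5 with Triton X-100.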
* = called active by the depositor; ? = inconclusive; / = not tested or not shown; [ ] = another dose, or the depositor's remark. Unless noted, calls come from the whole dose curve; as a rule, active = well fitted curve in the direction sought with a large enough effect; inconclusive = small, poorly fitted or top-dose-only effect, or another doubt; inactive = no such curve, though single readings can be large; an effect the other way counts as inactive or inconclusive. Unless noted, % is set by controls: 0 for no effect and ±100 for the full control effect.

SMILES | ALOX12 inhib | PNC assembly inh | 15-hLO-2 inh
CCN(C(=O)/C=C/c1ccc2c(c1)OCO2)c1ccccc1 | -5% | -84* | /
CN=C(NC#N)NCCSCc1csc(N=C(N)N)n1 | -2% | / | 19%
Cc1c(C)c2c(c(C)c1O)CCC(C)(CCCC(C)CCCC(C)CCCC(C)C)O2 (centres undefined) | -1% | / | -1%
COC(=O)CSc1nc2cc(C)cc(C)c2cc1C#N | -3% | 21 | -2%
Cc1csc(SCc2ccc(C(=O)O)cc2)n1 | 3% | -111* | 3%
CCOC(=O)Cn1c(=NC(=O)c2cc(-c3cccs3)nc3ccccc23)sc2cc(S(N)(=O)=O)ccc21 | -2% | -10 | /
COc1ccc(C2c3c(n[nH]c3C)CC(C)(O)C2C(C)=O)cc1OC (centres undefined) | 1% | 9 | 6%
CC(=O)c1c(N2CCOCC2)nc(=S)n(-c2ccc([N+](=O)[O-])cc2)c1C | -1% | -113* | 4%
Cc1cc(Cl)c(S(=O)(=O)NCc2ccncc2)cc1OCC(N)=O | 1% | -13 | -4%
COc1ccc(S(=O)(=O)Nc2cccc(NC(C)=O)c2)cc1 | 0% | ? | 0%
CCC(C)NS(=O)(=O)c1ccc(OCC(=O)Nc2ccc(F)cc2F)cc1 (centres undefined) | -4% | -26 | /
CCC(C)NC(=O)C1CCC(=O)N(c2ccc3c(c2)OCO3)C1c1ccc(OC)cc1 (centres undefined) | 5% | -18 | -3%
COC(=O)c1cccc(NS(=O)(=O)c2ccc(OC)cc2)c1C | -2% | ? | /
Cc1c(NC(=S)N/N=C/C=C/c2ccc([N+](=O)[O-])cc2)c(=O)n(-c2ccccc2)n1C | 1% | -109* | /
COC(=O)C(C(=O)OC)[C@@H]1c2ccccc2[C@H]2C(=C[C@@H](C)[C@H]3C(=O)N(c4ccccc4)C(=O)[C@H]32)N1C(=O)OC | -5%[11.4 µM] | / | /
O=C(O)C(Cc1ccccc1)N1C(=O)/C(=C/c2cccc3ccccc23)SC1=S (centres undefined) | -4% | 45 | 20µM*
C=CCOC(=O)C1=C(C)N=C2SCCC(=O)N2C1c1ccc(OC(=O)c2ccco2)cc1 (centres undefined) | 3% | -127* | -4%
O=C(Nc1ccccc1)c1ccc(Cc2nc3ccccc3[nH]2)cc1 | 0% | / | /
COc1ccc(CN2C3CCCC2CC(NC(=O)Nc2ccccc2C)C3)cc1 (centres undefined) | 1% | -100* | /
COc1ccc(CCNC(=O)c2ccncc2)cc1OC | -5% | 31 | 2%
COc1ccc([C@@H]2CC(=O)c3c(O)cc(O[C@H]4O[C@@H](CO[C@H]5O[C@@H](C)[C@@H](O)[C@@H](O)[C@@H]5O)[C@@H](O)[C@@H](O)[C@@H]4O)cc3O2)cc1O | 1%[25.6 µM] | / | 1%[25.6 µM]
COc1ccccc1OC(=O)c1ccc2nsnc2c1 | 1% | -81* | 3%
N#Cc1c(N)c(C(=O)c2ccccc2)n2c1CCCC2 | -1% | 11 | -3%
C[n+]1ccccc1/C=N\O | 2%[25.6 µM] | / | 1%[25.6 µM]
O=c1cc(-c2ccc(O)c(O)c2)oc2ccccc12 | -20% | / | ?
SMILES | ALOX12 inhib | PNC assembly inh | 15-hLO-2 inh
CCOC(=O)N1CCN(S(=O)(=O)c2ccc(C(=O)Nc3nnc(C4CC4)o3)cc2)CC1 | 0% | -16 | /
O=C(/C=C/NNC(=O)c1ccccc1)c1ccc(Br)cc1 | -29% | -8 | -8%
O=C(c1csnn1)N1CCC2(CC1)CN(c1ccncc1)C2 | 0% | / | -6%
COCCn1c(C(=O)N2CCCC2)cc2c1C[C@H]1CN(C(=O)c3ccccc3)[C@@](Cc3ccc(OC)cc3)(C(=O)OC)[C@@H]21 | -2% | / | 2%
CCCSc1nnc(NC(=O)Nc2ccccc2)s1 | -1% | -11 | /
CC(C)CCNC(=O)C(c1ccc(O)cc1)N(Cc1cccs1)C(=O)C1COc2ccccc2O1 (centres undefined) | -2% | -11 | /
CC(N1CCOC1=O)S(=O)(=O)c1ccccc1 (centres undefined) | -16% | -110* | ?
CCCCn1c(SCc2cccc([N+](=O)[O-])c2)nc2ccsc2c1=O | 0% | 93 | /
CCc1ccc(CNc2ccc(N3CCN(C(C)=O)CC3)cc2)cc1 | ? | ? | 13µM*
O=C(NCCc1ccccn1)c1cc(-c2ccc(Cl)c(Cl)c2Cl)nc2ccccc12 | 3% | ? | /
CNC1=C(Br)C(=O)c2ccncc2C1=O | -9% | / | -30%
COc1cc2cc(C(=O)O)[nH]c2c(OC)c1OC | 4% | -97* | -6%
CN(C(=O)COc1ccccc1C(=O)NCCc1ccccc1)c1ccccc1 | -2% | -100* | /
Cn1c(=O)c2c(nc(NC3CCCCC3)n2CC(O)COc2ccccc2)n(C)c1=O (centres undefined) | -2% | 14 | 2%
CC(C)(C)c1nn2cnnc2n(/N=C/c2cccc3ccccc23)c1=O | 2% | 2 | /
COc1ccc(CN(Cc2cccnc2)C(=S)NCCc2ccccc2)cc1OC | 7% | -106* | /
CNC(=O)[C@]1(C)C[C@H]1[C@H](NC(=O)[C@]1(C)C[C@H]1[C@H](NC(=O)[C@]1(C)C[C@H]1[C@H](NC(=O)[C@]1(C)C[C@H]1[C@H](NC(=O)OCc1ccccc1)c1ccccc1)c1ccccc1)c1ccccc1)c1ccccc1 | -1% | / | -5%
COC(=O)COc1ccc(S(=O)(=O)NCc2ccco2)cc1Cl | 5% | -103* | -2%
CC(C)(N)CO[C@H]1C[C@H]2CC[C@@]1(C)C2(C)C | -1%[11.4 µM] | / | -5%[11.4 µM]
CCC1CCC(NC2CCCCNC2=O)CC1 (centres undefined) | -3% | -107* | 0%
CCOC(=O)c1sc(N)c(C(=O)Nc2ccc(C)cc2C)c1C | -20% | / | /
Clc1cccc(Cl)c1C(Nc1nncs1)Nc1nncs1 | 4%[11.4 µM] | / | -1%[11.4 µM]
CCOC(=O)CSc1nc(C)c2cc(OC)ccc2n1 | 6% | 58 | 1%
CCNc1ccc(Br)cc(C(=O)/C=C/c2ccc(Cl)cc2Cl)c1=O | ? | -100* | /
O=C(Nc1ncnc2sc3c(c12)CCCCC3)c1ccco1 | 2% | -124* | 1%
SMILES | ALOX12 inhib | PNC assembly inh | 15-hLO-2 inh
CC(=O)CSc1nnc(Cc2ccc3c(c2)OCO3)o1 | -4% | -100* | /
O=S(NCc1ccccc1)C12CC3CC(CC(C3)C1)C2 (centres undefined) | -5% | -14 | 2%
CC(C)(C)c1ccc(OC(=O)c2ccc3nsnc3c2)cc1 | 15% | ? | 0%
NS(=O)(=O)c1ccc(NC(=S)NCc2cccc(Cl)c2)cc1 | -5% | -24 | /
COc1ccc(-c2csc(NC(=O)CCn3cnc4ccccc4c3=O)n2)cc1OC | 2% | 54 | ?
Fc1ccc(Cn2cnc3ccccc32)cc1 | -8% | 37 | 16%
Cn1c(N)c(C(=O)COC(=O)CCc2c[nH]c3ccccc23)c(=O)n(C)c1=O | -1% | 27 | -1%
COCCn1c(=O)c(-c2ccc(F)cc2)nc2cnc(Oc3ccc(OC)cc3)nc21 | -3% | / | 1%
Cn1c2ccccc2c2cc(C(=O)NNS(=O)(=O)c3ccc(F)cc3)sc21 | 0% | -88* | -5%[11.4 µM]
Cc1ccc(C)c(NC(=O)CSc2nnc([C@@H]3CCCN3C(=O)OC(C)(C)C)o2)c1 | -4% | -119* | -7%
